Bioassay records as filed in PubChem.
B2AR arrestin = recruits beta-arrestin to the human beta2-adrenergic receptor. beta-arrestin recruitment to beta2AR, cell-based reporter. 0.02% of 330,000 active. Potency, µM (doses to about 46.1 µM), inactives show at the highest dose activation, usual class: activators. P07550. AID 492947;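 also: 0% = DMSO controls and full agonism = EC100 isoproterenol or metaproterenol; nearly all actives have a fitted effect of over 65% in size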
NPSR antagonist = neuropeptide S receptor (human) antagonism, cAMP | Q6W5P4 | CHO-NPSR cells, cAMP TR-FRET, antagonist mode | Potency, µM (top dose mostly 38.3 µM), for the others: at the highest dose activity change, negative = inhibition, usual class: inhibitors | 1% of 220,000 active | AID 1461; also: nearly all actives have a fitted effect of over 50% in size
RORgamma inh = ROR gamma (mouse) transcription inhibition. P51450. Drosophila S2 Gal4-RORgamma UAS-luciferase reporter, 20 h. Potency, µM (series often up to 53.6 µM), inactives show at the top dose activity change, negative = inhibition, actives largely listed as inhibitors. 5.4% of 310,000 active; also: nearly all actives have a fitted effect of over 60% in size
Target sequence (P51450 whole entry, looked up, the tested form may be a part): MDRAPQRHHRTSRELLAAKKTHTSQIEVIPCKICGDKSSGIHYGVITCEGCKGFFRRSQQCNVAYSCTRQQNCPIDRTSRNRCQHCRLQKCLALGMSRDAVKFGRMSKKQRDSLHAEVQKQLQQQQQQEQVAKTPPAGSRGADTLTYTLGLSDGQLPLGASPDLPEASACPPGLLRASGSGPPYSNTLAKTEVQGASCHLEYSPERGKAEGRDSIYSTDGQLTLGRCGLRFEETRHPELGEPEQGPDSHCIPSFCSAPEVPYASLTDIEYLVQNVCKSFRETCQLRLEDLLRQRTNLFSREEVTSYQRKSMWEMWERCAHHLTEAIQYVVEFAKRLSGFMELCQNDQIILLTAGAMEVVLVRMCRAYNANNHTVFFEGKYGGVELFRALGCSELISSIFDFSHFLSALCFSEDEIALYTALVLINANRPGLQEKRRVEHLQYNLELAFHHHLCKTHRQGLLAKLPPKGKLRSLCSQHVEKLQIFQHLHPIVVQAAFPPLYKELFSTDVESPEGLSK
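Luciferase reporter read in Schneider cells carrying Gal4-RORγ (mouse) and UAS-Photinus luciferase; cells given compound 1 h before 700 uM copper sulfate induction, then incubated 20 h at ambient temperature.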
Gal4-VP16 FLuc = Gal4-VP16 reporter inhibition counter-screen; 3.5% of 310,000 active; Drosophila S2 Gal4-VP16 UAS-luciferase, luminescence, 20 h; Potency, µM (series often up to 53.6 µM), for the others: at the top dose activity, negative = inhibition, hits mostly inhibitors; AID 2546;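 also: Gal4-VP16 expression switched on by copper sulfate through the metallothionein promoter; nearly all actives have a fitted effect of over 50% in size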
Starred values were filed as active, the others as inactive; ? = inconclusive; nt = no result shown; [ ] = dose if it differs, or a comment. Compounds with a hit are over-represented: about 5.7% of the library has one in this group of screens. Calls follow the shape of the dose curve; as a rule, active = well fitted curve in the direction sought with a large enough effect; inconclusive = small, poorly fitted or top-dose-only effect, or another doubt; inactive = no such curve, though single readings can be large; an effect the other way counts as inactive or inconclusive. Unless noted, % is scaled to controls: 0 for no effect and ±100 for the full control effect; potency is read from the fitted curve at half-maximal effect.

SMILES | B2AR arrestin | NPSR antagonist | RORgamma inh | Gal4-VP16 FLuc
Cc1nnc(NC(=O)c2oc3c(ccc4ccccc43)c2C)s1 | 0% | -15%[46.1 µM] | 13µM* | -5%
Cc1cccc(OCCCOc2cccc3cccnc23)c1C | 0% | -27%[46.1 µM] | 13µM* | ?
N#C/C(=N\Nc1cccc(C(F)(F)F)c1)C(=O)c1csc(-c2cccnc2)n1 | 0% | 10µM* | ? | 6%
CCOc1ccc(C(=O)Nc2ccccc2C(=O)O)cc1 | 0% | -21% | 6.3µM* | ?
COc1ccc2c(c1)O[C@H](c1ccc3c(c1)OCO3)[C@@H](OC(=O)Nc1ccc(C)c(Br)c1)C2=O | nt | nt | ? | -1%
CCN(CC)S(=O)(=O)c1ccc(/C=C/C(=O)OCC(=O)NCc2ccco2)cc1 | 0% | nt | nt | nt
CCN1CCN(Cc2ccc(NC(=O)c3cc(NC(=O)C(=O)c4c[nH]c5ccccc45)cc(OC)c3)cc2C(F)(F)F)CC1 | -1% | -39% | ? | ?
CC(=O)c1sc(NC(=O)c2cccc(C)c2)nc1C | 0% | -17% | -41% | -7%
Clc1ccc2nc(-c3ccc4c(c3)OCO4)cn2c1 | -1% | 9% | 5µM* | 8.9µM*
O=C1C=Cc2ccccc2/C1=C/c1[nH]c(=O)[nH]c1O | 0% | 10% | 6.3µM* | ?
S=c1[nH]nc(C2CCCCC2)n1/N=C/c1ccc(Br)s1 | 0% | -2%[46.1 µM] | 1.1µM* | 4µM*
Cn1nc([N+](=O)[O-])nc1Oc1ccc(C(C)(C)C)cc1 | -1% | 4% | ? | ?
CCS(=O)(=O)c1ccc(N=Nc2ccc(O)c3ncccc23)c(OC)c1 | 0% | 14% | 7.1µM* | 16µM*
C=CCNC(=S)N/N=C(\C)c1cc(OC)c(OC)c(OC)c1 | 5% | -6%[46.1 µM] | 2µM* | 4.5µM*
CC(=O)NC12CC3CC(C1)CC(C(=O)N(C)Cc1cccc(Cl)c1Cl)(C3)C2 | 0% | nt | ? | 7.1µM*
O=S(=O)(NC(=S)NC1CCCCC1)c1ccc(Cl)cc1 | 0% | 9% | 2.2µM* | 5.6µM*
Cn1c(NC(=O)c2ccccc2NC(=O)C(C)(C)C)nc2ccccc21 | 0% | -23%[46.1 µM] | 10µM* | 11µM*
CCOC(=O)c1cc(S(=O)(=O)NCC2CCN(Cc3cccc(C)c3)CC2)cn1C | 0% | nt | 0% | 4%
c1ccc(-c2nc3nc4ccccc4nc3n2Cc2ccco2)cc1 | -1% | -28%[46.1 µM] | -91% | 20µM*
COc1ccc(N2CCN(C(=O)c3cccc(NC(=O)c4ccco4)c3)CC2)cc1 | 0% | nt | 27% | 4%
COc1ccc(O)c(/C=N/NC(=S)NCCc2ccccc2)c1 | 0% | nt | 3.2µM* | 7.1µM*
CC1CCCN(S(=O)(=O)c2ccc(S(=O)(=O)N3CCC4(CC3)OCCO4)cc2)C1 (stereo unspecified) | -1% | 9% | -13% | ?
CCCc1c(O)nc(SCCN(CC)CC)n(C(=O)c2ccccc2)c1=O | 0% | -14%[46.1 µM] | -22% | -4%
Cn1c(O)c(N=NC(=O)c2ccccc2O)c2ccccc21 | 9% | 51% | -41% | -25%
Fc1ccccc1CNC(=S)Nc1cccc(C(F)(F)F)c1 | 9% | -8% | 7.1µM* | 7.1µM*
SMILES | B2AR arrestin | NPSR antagonist | RORgamma inh | Gal4-VP16 FLuc
CCc1nc(N2CCN(C(=O)CCl)CC2)c2c3c(sc2n1)CC(C)CC3 (stereo unspecified) | 0% | nt | 16µM* | ?
CCC=O | nt | nt | -11% | -17%
COc1ccc(C2CC(C(F)(F)F)n3nc(C(=O)N(C)Cc4cn(C)nc4C)c(Cl)c3N2)cc1 (stereo unspecified) | 0% | -12%[46.1 µM] | ? | 2%
O=C(CCCOc1ccccc1)Nc1ccncc1 | 0% | -6%[46.1 µM] | 49% | ?
O=C(COc1ccc(-c2ccccc2)cc1)NNC(=O)Nc1ccc(F)cc1F | 0% | nt | -18% | 1%
CCCN1C=CC(=C2C(=O)c3ccccc3C2=O)C=C1 | 0% | -5%[46.1 µM] | 1.1µM* | 0.25µM*
C=CCn1c(C)nnc1SCC(=O)Nc1nccs1 | 0% | nt | nt | nt
C=C(CCC(=O)c1ccccc1)C(=O)c1ccccc1 | 0% | ? | 13µM* | 11µM*
CCOC(=O)C1=C(C)NC(=O)NC1/C=C\c1ccccc1 (stereo unspecified) | 0% | nt | 1% | -11%
COc1cc([N+](=O)[O-])cc(/C=N/NC(=O)CC#N)c1O | 0% | -6% | -27% | 4%
Cc1cccc2nc(CSc3nc4cc([N+](=O)[O-])ccc4s3)cn12 | 0% | 5% | 20µM* | ?
O=C1CCN(Cc2ccccc2)C=C1c1ccc(Br)cc1 | 0% | nt | nt | nt
Cc1ccc(C)c(N(CC(=O)NC(C)C)C(=O)CCC(=O)Nc2ccccn2)c1 | 0% | nt | ? | 1%
Nc1ccccc1Nc1ccccc1 | 0% | -3%[46.1 µM] | 13µM* | -12%
CC(=O)c1ccc(NC(=O)CN2CCCCCC2)cc1 | 0% | nt | 10% | 3%
CCn1c(CNc2nc3ccccc3n2C(C)C)nc2ccccc21 | 0% | -4%[46.1 µM] | ? | -4%[0.365 µM]
Cc1cccc(NC(=S)NC(=O)/C=C/c2ccco2)n1 | 1% | ? | 10µM* | ?
Cc1[nH]n(C(N)=S)c(=O)c1N=Nc1cccc(C(F)(F)F)c1 | 0% | nt | 0.11µM* | 0.4µM*
COC(=O)N1CCC2(CCN(C(=O)Nc3ccc(OC)cc3)CC2)CC1 | nt | nt | 15% | -5%
CN(C)CCN(C)Cc1ccccc1Sc1cccc2ccccc12 | -3% | ? | -41% | -13%
Clc1ccccc1-c1ccc2ncnc(NC3CCNCC3)c2c1 | nt | nt | -18% | 0%
COc1cccc(-c2nccc(NCc3ccc(OC)cc3OC)n2)c1 | nt | nt | 102% | -11%
O=C(NC1CCCC1)C1CCN(C(=O)c2cccc(Cl)c2)CC1 | 0% | nt | 1% | 8%
O=C(CCC(=O)N1CCN(Cc2ccc(F)cc2)CC1)Nc1nnc(C(F)(F)F)s1 | 0% | nt | 20% | -2%
CC(C)C(=O)NC(c1cccs1)c1cc([N+](=O)[O-])c2cccnc2c1O (stereo unspecified) | 0% | -11% | 3.2µM* | 3.5µM*
COc1cc2c(cc1NC(=O)COC(=O)[C@@H](NS(=O)(=O)c1cccc(Cl)c1)C(C)C)oc1ccccc12 | 0% | -38% | 13µM* | 11µM*
CCOC(=O)C1CCCN(C/C(O)=C(\C#N)c2nc(-c3ccc(Cl)cc3)cs2)C1 (stereo unspecified) | 0% | ? | 22µM* | ?
CCCCC(=O)Nc1ccccc1C(=O)OCC(=O)c1ccc2c(c1)OCCO2 | 3% | -32% | ? | ?
